Experimental data reported in PubChem BioAssay AID1671192 (National Center for Advancing Translational Sciences (NCATS), 2021).
Results filed as inconclusive are left out. Values without a mark were called inactive. Activity calls are given as the source filed them. Calls follow the shape of the dose curve; as a rule, active = well fitted curve in the direction sought with a large enough effect; inconclusive = small, poorly fitted or top-dose-only effect, or another doubt; inactive = no such curve, though single readings can be large or run the other way.

What follows are molecules tested against Polyunsaturated fatty acid lipoxygenase ALOX15 (Homo sapiens) (UniProt P16050) (assay: Counterscreen qHTS for inhibitors of human arachidonate 12S-lipoxygenase (ALOX12): ALOX15 Assay). Details: purified ALOX15 enzyme activity; series mostly up to 110 µM; activity change, negative = inhibition: at the top concentration.
Polyunsaturated fatty acid lipoxygenase ALOX15 (Homo sapiens), sequence (P16050 whole entry, looked up): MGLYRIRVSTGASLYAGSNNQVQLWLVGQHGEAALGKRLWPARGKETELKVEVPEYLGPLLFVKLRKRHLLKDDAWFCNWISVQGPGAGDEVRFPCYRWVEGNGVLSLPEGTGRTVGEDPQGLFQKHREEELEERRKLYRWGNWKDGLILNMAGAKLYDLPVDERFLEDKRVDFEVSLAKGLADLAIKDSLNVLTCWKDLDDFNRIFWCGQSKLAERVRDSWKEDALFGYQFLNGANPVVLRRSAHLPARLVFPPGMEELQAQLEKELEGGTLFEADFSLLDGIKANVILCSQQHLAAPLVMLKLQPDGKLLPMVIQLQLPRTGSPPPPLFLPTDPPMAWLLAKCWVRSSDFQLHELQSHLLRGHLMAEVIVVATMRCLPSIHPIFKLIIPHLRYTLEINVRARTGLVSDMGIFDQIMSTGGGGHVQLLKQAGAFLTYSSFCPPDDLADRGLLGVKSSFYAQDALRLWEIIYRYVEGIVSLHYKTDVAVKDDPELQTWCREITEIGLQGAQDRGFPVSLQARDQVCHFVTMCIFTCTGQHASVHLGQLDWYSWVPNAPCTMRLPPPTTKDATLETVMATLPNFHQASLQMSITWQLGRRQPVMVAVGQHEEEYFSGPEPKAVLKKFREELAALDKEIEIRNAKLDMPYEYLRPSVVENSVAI
Method in brief: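 Xylenol orange–ferric complex formation, read as the 573 nm to 405 nm absorbance ratio, tracks product from 50 uM arachidonic acid turned over for 30 min at RT. Enzyme is 40 nM ALOX15, pH 7.5 HEPES buffer, compound-preincubated 15 min.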
Also: 0% is about no effect.

Compound	activity change, negative = inhibition	outcome
CC(=O)NCCC(=O)N1Cc2ccccc2CC2(CCCN2CC2CCNC2)C1 (centres undefined)	-24.8%	–
O=C(O)CCC(=O)N1Cc2ccccc2CC2(CCCN2CC2CCNC2)C1 (centres undefined)	-30.7%	–
CCCC(=O)N1Cc2ccccc2CC2(CCN(Cc3ccccc3)CC2)C1	-9.59%	–
NCCCC(=O)N1CCC2(CC1)CC(NC(=O)CN)c1ccccc12 (centres undefined)	-21%	–
CN1CC(=O)N(c2ccc(Cl)cc2)Cc2c(NCC3CC3)ncnc21	-18.4%	–
COc1ccc(OC)c([S+](=O)([O-])c2nnn3c2nc(NCc2ccc(F)cc2)c2ccccc23)c1	-17.2%	–
CCc1ccc(CN2CCC3(Cc4ccccc4CNC3=O)C2)s1 (centres undefined)	-17.1% [at 146 µM]	–
CN1CC(=O)N(C2CCCNCC2)Cc2c1ncnc2N1CCN(c2ncccn2)CC1 (centres undefined)	-13.9%	–
CN1CC(=O)N(C2CCNCC2)Cc2c1ncnc2N1CCCCC1	-12.3%	–
O=C1NC2(Cc3ccccc31)CN(C(=O)c1ccc3c(c1)OCO3)C2	-17.4% [at 146 µM]	–
NCc1ccc(-c2cccc(Cl)c2)cc1	26.5% [at 146 µM]	–
O=c1n(-c2cccc(Cl)c2)nc2n1CCN([S+](=O)([O-])c1ccccc1)C2	-1.83%	–
Cc1ccc(-c2ccccc2CN)c(C)c1	-18.6% [at 146 µM]	–
CC(C)(C)OC(=O)N1CC(Nc2ccc(O)cc2)C1	–	inactive
CCOCCNc1ncnc2c1CN(C1CCNCC1)C(=O)CN2C	-12.2%	–
COc1ccc(CN2CCC3(C2)C(=O)Nc2ccccc23)cc1 (centres undefined)	-19.9% [at 146 µM]	–
NCc1ccc(-c2cccc(O)c2)cc1	-24.9% [at 146 µM]	–
O=C(c1ccc2c(c1)OCO2)N1CCC(c2nnc3n2CCNC3)CC1	-26%	–
CN1CC(=O)N(c2ccc(Cl)cc2)Cc2c(NC3CCNCC3)ncnc21	-20.7%	–
